SARS PLP yeast = inhibitors of SARS-CoV papain-like protease in yeast; AID 485353; Potency, µM (highest dose often 32.9 µM), hits mostly activators; S. cerevisiae expressing SARS-CoV PLpro, growth rescue; 330,000 compounds, 0.19% hits; calls by dose curve; also: nearly all actives have a fitted effect of over 55% in size
Pf growth 96h = inhibits malaria parasite growth, 96 h; P. falciparum luciferase reporter growth, 96 h; Potency, µM (titrated, usually from 28.7 µM), usual class: inhibitors; 320,000 compounds, 6.9% hits; AID 504834
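Plates of compound plus infected erythrocytes (2% hematocrit, 0.05% parasitemia final) incubate 96 hours, 37 C, 5% CO2. Detection reagent added; reduced luminescence from the parasites' luciferase reporter flags inhibition.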
Cycloheximide cs = affects cycloheximide protein synthesis inhibition readout, counter-screen. cell reporter, cycloheximide protein synthesis inhibition counterscreen. max response, %. 300,000 compounds, 12% hits. AID 2314; in the data active = max response mostly above about 13%, no sharp cut-off; inactive = mostly below about 14%; also: read at 38.3 µM for the half of the compounds with a filed dose
Shiga inhibitor = blocks Shiga toxin action in Vero cells; Vero cells, Shiga toxin protein synthesis inhibition reporter; inhibition, % at 38.7 µM; 290,000 compounds, 9.2% hits; in the data active = inhibition mostly above about 28%, no sharp cut-off; inactive = mostly below about 43%
NS1 inh = inhibitors of influenza NS1 protein function | Potency, µM (highest dose often 46.1 µM) | 270,000 compounds, 0.4% hits; calls by dose curve; also: actives are rising curves; nearly all actives have a fitted effect of over 50% in size
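S. cerevisiae expressing influenza A NS1, grown in glucose, washed, then diluted 1:100 into pH 6.0 -URA galactose medium with 23 nl compound. Growth recovery read as OD600; NS1-free strain serves as control.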
Pf growth 48h = P. falciparum growth inhibition at 48 hours (one generation) | P. falciparum luciferase growth in erythrocytes, 48 h | Potency, µM (top dose mostly 28.7 µM), most hits filed as inhibitors | 310,000 compounds, 5.9% hits
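Compounds are pin-transferred into medium, infected erythrocytes (2% hematocrit, 0.1% parasitemia final) are added, and plates sit one parasite generation at 37 C in 5% CO2. Detection reagent is then added and luminescence measured.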
A number is an active result; - = inactive; ? = inconclusive; . = no result shown; + = active, no number. Sampled rows, rich in hits. Any-hit rate of the full collection: about 21%. Unless noted, calls follow the shape of the dose curve; as a rule, active = well fitted inhibition curve with a large enough effect; inconclusive = small, poorly fitted or top-dose-only effect, or another doubt; inactive = no such curve, though single readings can be large or run the other way.

SMILES	SARS PLP yeast	Pf growth 96h	Cycloheximide cs	Shiga inhibitor	NS1 inh	Pf growth 48h
COc1ccc(/C=C2/SC(=S)N(Cc3ccccc3)C2=O)cc1O	-	?	-	120	-	8.3µM
Cc1cc(C(=O)NCc2cccs2)nn1C	-	-	-	-	-	-
Cc1ccc(/C=N/Nc2ccc(Cl)c(C(=O)O)c2)s1	-	-	104	150	-	-
CN(CC(=O)Nc1ccc(F)cc1)C(=O)COC(=O)c1cc(S(=O)(=O)N(C)C)ccc1N1CCCC1	-	8.3µM	.	.	.	12µM
S=C1NC[C@H](c2ccccc2)N1CC1CCCCC1	-	8.3µM	-	-	-	?
Cc1ccc(Cn2cc(C=O)c(-c3ccc(F)cc3)n2)cc1	-	-	23	31	-	-
COC(=O)C1=C(O)/C(=C\c2sccc2C)N=C1C	-	-	27.5	-	-	-
[S]=[Sb][S][Sb]=[S]	.	-	.	.	.	-
COc1ccc(OC)c(-n2c(C)cc(/C=C3\C(=N)N4N=C(CC(=O)N5CCOCC5)SC4=NC3=O)c2C)c1	-	12µM	-	-	-	?
COc1cccc(N2CCN(CC(=O)N3CCN(S(=O)(=O)c4ccc(Cl)cc4)CC3)CC2)c1	-	?	.	.	.	?
Cc1ccc(NC(=O)CS(=O)CC(=O)Nc2cnc3ccccc3c2)cc1Cl (stereo not given)	-	-	-	-	-	-
CCOC(=O)c1c(NC(=O)CC)sc2c1CCN(Cc1ccccc1)C2	-	-	-	-	-	?
O=C(CS(=O)(=O)c1cn(CC(=O)N2CCCC2)c2ccccc12)Nc1ccccc1F	-	?	-	-	-	-
Cc1cccc(N2CCN(S(=O)(=O)c3c(C)nc4scc(C)n4c3=O)CC2)c1C	-	?	-	-	-	-
CCCc1cc(C(=O)Nc2cc(C)on2)no1	-	-	13.4	-	-	.
COc1ccc(C2=N[C@@H](C(C)C)CO2)cc1	.	.	64	+	.	.
Cn1nnnc1SCC(=O)Nc1ccccc1-c1ccccc1	-	?	-	-	-	-
CC(=O)c1ccc(OCc2cc(C(=O)NC(C)CCn3cccn3)no2)cc1 (stereo not given)	-	-	66	111	-	-
Cc1ccc(NC(=O)CN(C)CC(=O)Nc2ccccc2Oc2ccccc2)cc1	-	-	-	-	.	?
COC(=O)c1c(NC(=O)Cc2ccccc2)sc2c1CCN(C(C)C)C2	-	-	-	-	-	-
CCCn1c(/C=C/c2ccccc2)nc2ccccc21	-	-	26.1	106.2	-	-
Cc1cccc(NC(=O)CSc2cccc3cccnc23)c1C	-	?	-	.	-	-
COc1ccc(C(=O)Cn2cnc3ccccc3c2=O)c(OC)c1	-	?	-	-	-	-
COc1cc(/C=N/N=C(/N)c2nonc2N)cc(Br)c1OCc1ccccc1C	-	.	-	-	-	?
CN(c1nc2c(c(=O)n(C)c(=O)n2C)n1CC(=O)c1ccccc1)C1CCCCC1	-	10µM	-	-	-	?
SMILES	SARS PLP yeast	Pf growth 96h	Cycloheximide cs	Shiga inhibitor	NS1 inh	Pf growth 48h
O=C(NCc1cccs1)C1CCC(=O)N(Cc2cccc(C(F)(F)F)c2)C1 (stereo not given)	-	?	39	-	-	?
O=C(c1cn(Cc2ccccc2)nc1-c1cccnc1)N1CCc2ccccc2C1	-	13µM	.	.	.	?
COc1cc(OC)c2c(=O)cc(-c3cccnc3)oc2c1	-	-	-	-	-	-
Cc1ccc(CCNC(=O)C2CCN(C(=O)N(C)C)CC2)cc1	-	1.3µM	-	-	-	.
O=C(NC1=C(Nc2ccc(Cl)cc2)C(=O)c2ccccc2C1=O)c1ccccc1	-	0.104µM	24.3	-	-	0.131µM
N#C/C(=C/c1ccc(N2CCCCC2)o1)c1cccc(F)c1	-	?	39	65	-	.
O=C(NCC1CC1)Nc1cccc(Cl)c1	-	-	25	86	-	-
Cc1ccc(C(=O)NCCC(=O)N2CCCC2)cc1	-	-	37.5	40.9	-	-
CCN1CCN(C(=O)c2ccc(Cl)c(S(=O)(=O)N3CCOCC3)c2)CC1	-	?	-	-	-	.
CCOC(=O)Cc1ccc2sc(-c3ccccc3)nc2c1	-	-	58	31	-	-
COc1ccc(C2N=C(N)N=C(N)N2c2ccc(C)cc2)cc1 (stereo not given)	-	5.9µM	-	-	-	.
O=C(OCC(=O)N1CCCC1)c1ccccc1O	-	-	54	103	-	-
CSc1ccc(CN2CCC(Cc3ccccc3)CC2)cc1	-	-	-	-	-	-
